# Measured values as given in the supplement of paper PMC8728848.
# Only a selection was taken, and the strongest signals are over-represented in it overall.
# B1: Clec2 (Mus musculus), Q9JL99 (protein)
# chain: MQDEDGYITLNIKPRKQALSSAEPASSWWRVMALVLLISSMGLVVGLVALGIMSVTQQKYLLAEKENLSATLQQLAKKFCQELIRQSEIKTKSTFEHKCSPCATKWRYHGDSCYGFFRRNLTWEESKQYCTEQNATLVKTASQSTLDYIAERITSVRWIGLSRQNSKKDWMWEDSSVLRKNGINLSGNTEENMNCAYLHNGKIHPASCKERHYLICERNAGMTRVDQLL
# Legend:
# Assay in all cases: glycan array binding signal (z-score within array); higher = stronger binding
# Details in all cases: glycan notation: IUPAC condensed, linker removed
# [1] = biological target: Fuc(a1-2)Gal(b1-3)GalNAc(b1-3)Gal
# Outline: (§1)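 The binding signal is a Z-score computed within each array and averaged over linkers. Arrays of the same protein sequence at different concentrations or buffers were also averaged together. Data originate from 3228 arrays in the Consortium for Functional Glycomics database, kept only where the protein sequence was available.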
# [2] = biological target: Fuc(a1-2)Gal(b1-4)Fuc(a1-3)]GlcNAc(b1-2)Man(a1-3)[Fuc(a1-2)Gal(b1-4)[Fuc(a1-3)]GlcNAc(b1-2)Man(a1-6)]Man(b1-4)GlcNAc(b1-4)GlcNAc
# Outline: as §1
# [3] = biological target: Fuc(a1-2)[Gal(a1-3)]Gal(b1-4)GlcNAc(b1-3)GalNAc
# Outline: as §1
# [4] = biological target: Fuc(a1-2)[GalNAc(a1-3)]Gal(b1-3)GalNAc(a1-3)[Fuc(a1-2)]Gal(b1-4)GlcNAc
# Outline: as §1
# [5] = biological target: Fuc(a1-2)[GalNAc(a1-3)]Gal(b1-4)GlcNAc(b1-3)Gal(b1-4)GlcNAc(b1-3)Gal(b1-4)GlcNAc
# Outline: as §1
# [6] = biological target: Fuc(a1-3)[Gal(b1-4)]GlcNAc(b1-2)Man
# Outline: as §1
# Gal(a1-3)Gal(b1-3)GlcNAc = biological target: Gal(a1-3)Gal(b1-3)GlcNAc
# Outline: as §1
# [7] = biological target: Gal(a1-3)Gal(b1-4)[Fuc(a1-3)]GlcNAc(b1-2)Man(a1-3)[Gal(a1-3)Gal(b1-4)[Fuc(a1-3)]GlcNAc(b1-2)Man(a1-6)]Man(b1-4)GlcNAc(b1-4)GlcNAc
# Outline: as §1
# [8] = biological target: Gal(b1-3)GalNAc(a1-3)[Fuc(a1-2)]Gal(b1-4)GlcNAc
# Outline: as §1
# [9] = biological target: Gal(b1-3)GlcNAc(b1-2)Man(a1-3)[Gal(b1-3)GlcNAc(b1-2)Man(a1-6)]Man(b1-4)GlcNAc(b1-4)[Fuc(a1-6)]GlcNAc
# Outline: as §1
# [10] = biological target: Gal(b1-3)GlcNAc(b1-3)Gal(b1-4)Glc
# Outline: as §1
# [11] = biological target: Gal(b1-3)GlcNAc(b1-3)Gal(b1-4)GlcNAc(b1-6)[Gal(b1-3)GlcNAc(b1-3)]Gal(b1-4)Glc
# Outline: as §1
# [12] = biological target: Gal(b1-3)GlcNAc(b1-3)Gal(b1-4)[Fuc(a1-3)]GlcNAc(b1-6)[Gal(b1-3)GlcNAc(b1-3)]Gal(b1-4)Glc
# Outline: as §1
# [13] = biological target: Gal(b1-3)[Fuc(a1-4)]GlcNAc(b1-2)Man
# Outline: as §1
# [14] = biological target: Gal(b1-4)GlcNAc(b1-2)Man(a1-3)Man(b1-4)GlcNAc(b1-4)GlcNAc
# Outline: as §1
# [15] = biological target: Gal(b1-4)GlcNAc(b1-2)Man(a1-3)[GlcNAc(b1-4)][Gal(b1-4)GlcNAc(b1-2)Man(a1-6)]Man(b1-4)GlcNAc(b1-4)GlcNAc
# Outline: as §1
# [16] = biological target: Gal(b1-4)GlcNAc(b1-3)Gal(b1-4)GlcNAc(b1-3)Gal(b1-4)GlcNAc(b1-3)Gal(b1-4)GlcNAc(b1-2)Man(a1-3)[Gal(b1-4)GlcNAc(b1-3)Gal(b1-4)GlcNAc(b1-3)Gal(b1-4)GlcNAc(b1-3)Gal(b1-4)GlcNAc(b1-2)Man(a1-6)]Man(b1-4)GlcNAc(b1-4)GlcNAc
# Outline: as §1
# Gal3S(b1-4)Glc6S = biological target: Gal3S(b1-4)Glc6S
# Outline: as §1
# [17] = biological target: Gal3S(b1-4)[Fuc(a1-3)]Glc6S
# Outline: as §1
# Gal3S6S(b1-4)GlcNAc6S = biological target: Gal3S6S(b1-4)GlcNAc6S
# Outline: as §1
# Gal6P(b1-4)GlcNAc = biological target: Gal6P(b1-4)GlcNAc
# Outline: as §1
# Gal6S(b1-3)GlcNAc6S = biological target: Gal6S(b1-3)GlcNAc6S
# Outline: as §1
# [18] = biological target: GalNAc(b1-3)Gal(a1-4)Gal(b1-4)GlcNAc
# Outline: as §1
# GalNAc(b1-4)Gal(b1-4)Glc = biological target: GalNAc(b1-4)Gal(b1-4)Glc
# Outline: as §1
# [19] = biological target: GlcNAc(a1-4)Gal(b1-4)GalNAc
# Outline: as §1
# [20] = biological target: GlcNAc(a1-4)Gal(b1-4)GlcNAc(b1-3)Gal(b1-4)GlcNAc
# Outline: as §1
# [21] = biological target: Man(a1-2)Man(a1-2)Man(a1-6)[Man(a1-3)]Man
# Outline: as §1
# Neu5Ac(a2-3)Gal = biological target: Neu5Ac(a2-3)Gal
# Outline: as §1
# [22] = biological target: Neu5Ac(a2-3)Gal(b1-3)GlcNAc(b1-2)Man(a1-3)[Neu5Ac(a2-3)Gal(b1-3)GlcNAc(b1-2)Man(a1-6)]Man(b1-4)GlcNAc(b1-4)GlcNAc
# Outline: as §1
# [23] = biological target: Neu5Ac(a2-3)Gal(b1-4)GlcNAc(b1-2)[Neu5Ac(a2-3)Gal(b1-4)GlcNAc(b1-4)]Man(a1-3)[GlcNAc(b1-4)][Neu5Ac(a2-3)Gal(b1-4)GlcNAc(b1-2)[Neu5Ac(a2-3)Gal(b1-4)GlcNAc(b1-6)]Man(a1-6)]Man(b1-4)GlcNAc(b1-4)GlcNAc
# Outline: as §1
# [24] = biological target: Neu5Ac(a2-3)Gal(b1-4)[Fuc(a1-3)]GlcNAc(b1-3)GalNAc
# Outline: as §1
# [25] = biological target: Neu5Ac(a2-3)Gal6S(b1-4)GlcNAc
# Outline: as §1
# [26] = biological target: Neu5Ac(a2-3)[GalNAc(b1-4)]Gal(b1-4)Glc
# Outline: as §1
# [27] = biological target: Neu5Ac(a2-6)Gal(b1-4)GlcNAc(b1-2)Man(a1-3)[GlcNAc(b1-2)Man(a1-6)]Man(b1-4)GlcNAc(b1-4)GlcNAc
# Outline: as §1
# [28] = biological target: Neu5Ac(a2-6)Gal(b1-4)GlcNAc(b1-2)Man(a1-6)[Gal(b1-4)GlcNAc(b1-2)Man(a1-3)]Man(b1-4)GlcNAc(b1-4)GlcNAc
# Outline: as §1
# [29] = biological target: Neu5Ac(a2-6)Gal(b1-4)GlcNAc(b1-3)Gal(b1-4)GlcNAc(b1-3)Gal(b1-4)GlcNAc(b1-2)Man(a1-3)[Neu5Ac(a2-6)Gal(b1-4)GlcNAc(b1-3)Gal(b1-4)GlcNAc(b1-3)Gal(b1-4)GlcNAc(b1-2)Man(a1-6)]GalNAc
# Outline: as §1
# [30] = biological target: Neu5Ac(a2-6)Gal(b1-4)GlcNAc(b1-6)[Gal(b1-3)GlcNAc(b1-3)]Gal(b1-4)Glc
# Outline: as §1
# [31] = biological target: Neu5Ac(b2-6)Gal(b1-4)GlcNAc
# Outline: as §1
# [32] = biological target: Neu5Gc(a2-3)Gal(b1-3)GlcNAc
# Outline: as §1
# Neu5Gc(a2-3)Gal(b1-4)Glc = biological target: Neu5Gc(a2-3)Gal(b1-4)Glc
# Outline: as §1
# [33] = biological target: Neu5Gc(a2-8)Neu5Ac(a2-3)Gal(b1-4)GlcNAc
# Outline: as §1
# [34] = biological target: Neu5Gc(a2-8)Neu5Gc(a2-3)Gal(b1-4)GlcNAc(b1-3)Gal(b1-4)GlcNAc
# Outline: as §1
binder,measurement,setting,value
B1,glycan array binding signal (z-score),[1],9.47
same,glycan array binding signal (z-score),[2],3.96
same,glycan array binding signal (z-score),[3],-0.063
same,glycan array binding signal (z-score),[4],-0.388
same,glycan array binding signal (z-score),[5],-0.74
same,glycan array binding signal (z-score),[6],0.349
same,glycan array binding signal (z-score),Gal(a1-3)Gal(b1-3)GlcNAc,3
same,glycan array binding signal (z-score),[7],6.06
same,glycan array binding signal (z-score),[8],-0.939
same,glycan array binding signal (z-score),[9],-0.411
same,glycan array binding signal (z-score),[10],0.433
same,glycan array binding signal (z-score),[11],-0.864
same,glycan array binding signal (z-score),[12],-0.993
same,glycan array binding signal (z-score),[13],3.5
same,glycan array binding signal (z-score),[14],-0.472
same,glycan array binding signal (z-score),[15],-0.464
same,glycan array binding signal (z-score),[16],-0.166
same,glycan array binding signal (z-score),Gal3S(b1-4)Glc6S,3.71
same,glycan array binding signal (z-score),[17],1.03
same,glycan array binding signal (z-score),Gal3S6S(b1-4)GlcNAc6S,4.08
same,glycan array binding signal (z-score),Gal6P(b1-4)GlcNAc,3.62
same,glycan array binding signal (z-score),Gal6S(b1-3)GlcNAc6S,3.2
same,glycan array binding signal (z-score),[18],0.28
same,glycan array binding signal (z-score),GalNAc(b1-4)Gal(b1-4)Glc,1.12
same,glycan array binding signal (z-score),[19],-0.598
same,glycan array binding signal (z-score),[20],-0.749
same,glycan array binding signal (z-score),[21],-0.215
same,glycan array binding signal (z-score),Neu5Ac(a2-3)Gal,0.604
same,glycan array binding signal (z-score),[22],3.51
same,glycan array binding signal (z-score),[23],-0.711
same,glycan array binding signal (z-score),[24],0.837
same,glycan array binding signal (z-score),[25],0.844
same,glycan array binding signal (z-score),[26],-0.342
same,glycan array binding signal (z-score),[27],-0.833
same,glycan array binding signal (z-score),[28],-0.707
same,glycan array binding signal (z-score),[29],4.45
same,glycan array binding signal (z-score),[30],-0.654
same,glycan array binding signal (z-score),[31],0.023
same,glycan array binding signal (z-score),[32],-0.366
same,glycan array binding signal (z-score),Neu5Gc(a2-3)Gal(b1-4)Glc,-0.112
same,glycan array binding signal (z-score),[33],-0.442
same,glycan array binding signal (z-score),[34],-0.34
